Reference: PubChem BioAssay AID602229 (The Scripps Research Institute Molecular Screening Center, 2012)
Among all 360,000 compounds or so, about 1,300 (0.36%) were called active. The entries come from a sample that favours actives as a whole. Unmarked numbers belong to inactive results.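 Rule for the calls: active = inhibition above the mean of all tested compounds plus 3 SD (cut at about 70% in these data); inactive = the rest.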

target: Photoreceptor-specific nuclear receptor (Homo sapiens) (UniProt Q9Y5X4); assay: NR2E3 agonists in two-hybrid cells, primary screen, cell-based, luminescence, CHO-S, Gal4-NCOR/VP16-NR2E3 (AID 602229); conditions: luciferase, at 3.98 µM, active compounds read high;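 note: 0% = DMSO with NR2E3 transfected cells and 100% = cells lacking NR2E3 construct; higher means lower luciferase signal from less NR2E3 corepressor binding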
Sequence (Q9Y5X4 whole entry, looked up, the tested form may be a part): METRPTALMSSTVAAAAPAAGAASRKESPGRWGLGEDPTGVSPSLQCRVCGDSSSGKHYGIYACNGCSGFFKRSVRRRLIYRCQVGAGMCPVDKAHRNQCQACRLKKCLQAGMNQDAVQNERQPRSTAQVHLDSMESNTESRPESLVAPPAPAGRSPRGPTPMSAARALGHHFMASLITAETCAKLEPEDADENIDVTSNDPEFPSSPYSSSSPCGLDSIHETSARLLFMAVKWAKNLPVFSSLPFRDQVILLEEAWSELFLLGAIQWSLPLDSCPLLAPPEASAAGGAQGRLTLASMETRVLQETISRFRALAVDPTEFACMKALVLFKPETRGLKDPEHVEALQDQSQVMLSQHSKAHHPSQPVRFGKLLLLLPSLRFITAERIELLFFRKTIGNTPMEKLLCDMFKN

Q: Which inhibition of corepressor binding does the source give for `COCCNc1nc(-n2nc(C)cc2C)nc2sc3c(c12)CCCC3` here?
A: The inhibition of corepressor binding was 91.3% (active).

Q: Which inhibition of corepressor binding does the source give for `COc1cccc(CNC(C)C(=O)Nc2ccc(S(=O)(=O)N3CCCC3)cc2)c1` (stereo not drawn) here?
A: The inhibition of corepressor binding was 3.95%.

Q: With `COc1cnc(-c2ccccn2)nc1Oc1ccc(C(C)(C)C)cc1` as the compound, how does the inhibition of corepressor binding read?
A: Its inhibition of corepressor binding is 103% (active).

Q: How did the inhibition of corepressor binding turn out when `O=C(CC(O)(C(F)(F)F)C(F)(F)F)Nc1ccc(Cl)c(Cl)c1` was run?
A: Its inhibition of corepressor binding is 107% (active).

Q: `C=CCn1c(C23CC4CC(CC(C4)C2)C3)n[nH]c1=S` was tested. Which inhibition of corepressor binding did it give?
A: Its inhibition of corepressor binding is -1.8%.

Q: `COC(=O)c1sccc1NS(=O)(=O)c1ccc(F)cc1F` was tested. Which inhibition of corepressor binding did it give?
A: Its inhibition of corepressor binding is -9.53%.

Q: `O=S1(=O)CC(N2CCSCC2)CN1Cc1cn(Cc2cccc(Cl)c2)nn1` (stereo not drawn) was tested. Which inhibition of corepressor binding did it give?
A: The inhibition of corepressor binding was -19.4%.

Q: How did the inhibition of corepressor binding turn out when `O=C(Nc1nnc(-c2ccccc2)o1)c1cc(-c2cccs2)nc2ccccc12` was run?
A: Its inhibition of corepressor binding is 88.7% (active).

Q: How did the inhibition of corepressor binding turn out when `C/C(=N\NC(=S)NCc1ccccc1)c1ccc(Cl)cc1` was run?
A: Its inhibition of corepressor binding is 73.8% (active).

Q: `O=C(CCn1c(=O)oc2ccccc21)Nc1ccon1` was tested. Which inhibition of corepressor binding did it give?
A: Its inhibition of corepressor binding is -8.66%.

Q: For `COc1ccc(C(=O)OCC(=O)Nc2cc(C)on2)cc1F`, which inhibition of corepressor binding is on record?
A: Its inhibition of corepressor binding is 20.3%.

Q: For `Cc1nc2ccccc2c(C(=O)O)c1-c1ccccn1`, which inhibition of corepressor binding is on record?
A: The inhibition of corepressor binding was -21.4%.

Q: Which inhibition of corepressor binding does the source give for `NS(=O)(=O)c1cc(C(=O)NCCOc2ccccc2)c(Cl)cc1Cl` here?
A: Its inhibition of corepressor binding is 16%.

Q: For `COc1ccccc1OCCNC(=O)CCNC(=O)c1ccccc1Cl`, which inhibition of corepressor binding is on record?
A: The inhibition of corepressor binding was -15.5%.

Q: With `Cc1csc(NC(=O)CSc2ccc(-c3ccc(F)cc3)nn2)n1` as the compound, how does the inhibition of corepressor binding read?
A: Its inhibition of corepressor binding is 11.9%.

Q: With `OC[C@@H]1CN(Cc2ccc(-c3ccccc3)cc2)C[C@H](n2cnc3c(NC4CCCC4)ncnc32)O1` as the compound, how does the inhibition of corepressor binding read?
A: Its inhibition of corepressor binding is 91.4% (active).

Q: How did the inhibition of corepressor binding turn out when `COc1ccc2nc(-c3ccccn3)ccc2c1` was run?
A: The inhibition of corepressor binding was -147%.

Q: How did the inhibition of corepressor binding turn out when `CCOC(=O)N1CCN(C(=O)C2CCN(c3ncnc4c3sc3cccc(F)c34)CC2)CC1` was run?
A: Its inhibition of corepressor binding is 78.5% (active).

Q: With `C/C(=C/C(=O)N1CCN(C)CC1)C(=O)O` as the compound, how does the inhibition of corepressor binding read?
A: Its inhibition of corepressor binding is -1.95%.

Q: Which inhibition of corepressor binding does the source give for `CN(CC(=O)Nc1cccc(F)c1)C(=O)C1=COCCO1` here?
A: Its inhibition of corepressor binding is -5.12%.

Q: Which inhibition of corepressor binding does the source give for `O=C(CN1CCN(C(=O)c2ccco2)CC1)Nc1ccc(Cl)c(C(F)(F)F)c1` here?
A: The inhibition of corepressor binding was -9.37%.

Q: `O=S(=O)(Nc1ccccc1N1CCOCC1)c1ccc(Cl)s1` was tested. Which inhibition of corepressor binding did it give?
A: The inhibition of corepressor binding was -7.37%.

Q: With `CSc1ncccc1C(=O)Nc1nc2ccc(F)cc2s1` as the compound, how does the inhibition of corepressor binding read?
A: Its inhibition of corepressor binding is 47.5%.

Q: Which inhibition of corepressor binding does the source give for `O=C(CCc1ccc(S(=O)(=O)NC2CCCCC2)cc1)NCc1ccccc1` here?
A: The inhibition of corepressor binding was 9.81%.

Q: With `Cc1cc(C)c(S(=O)(=O)c2cc(F)ccc2C)c(=O)[nH]1` as the compound, how does the inhibition of corepressor binding read?
A: Its inhibition of corepressor binding is -8.41%.

Q: Which inhibition of corepressor binding does the source give for `O=C(OC12CC3CC(CC(C3)C1)C2)c1ccc(NCc2cc(O)ccc2O)cc1` here?
A: Its inhibition of corepressor binding is 91.5% (active).

Q: For `CCNC(=O)N1CCNC(=O)C1CC(=O)Nc1ccc(C(=O)OCC)cc1` (stereo not drawn), which inhibition of corepressor binding is on record?
A: Its inhibition of corepressor binding is -12.7%.

Q: How did the inhibition of corepressor binding turn out when `CCc1cccc(NC(=O)COC(=O)C2CCN(c3ccc(C(F)(F)F)cn3)CC2)c1` was run?
A: Its inhibition of corepressor binding is -19.1%.

Q: For `COc1ccccc1-c1nn(Cc2ccccc2)cc1C(=O)N1CCN(c2ncccn2)CC1`, which inhibition of corepressor binding is on record?
A: Its inhibition of corepressor binding is -28.8%.

Q: With `O=C(Nn1cnc2ccccc2c1=O)c1ccc([N+](=O)[O-])cc1Cl` as the compound, how does the inhibition of corepressor binding read?
A: The inhibition of corepressor binding was -16.8%.

Q: For `O[C@@H]1C[C@H](c2ccccc2)N(Cc2cccs2)C[C@H]1n1cc(C2CC2)nn1`, which inhibition of corepressor binding is on record?
A: The inhibition of corepressor binding was 5.46%.

Q: How did the inhibition of corepressor binding turn out when `Cc1ccnc(NC(=O)Cn2ccc([N+](=O)[O-])n2)c1` was run?
A: The inhibition of corepressor binding was -2.77%.

Q: Which inhibition of corepressor binding does the source give for `CN(C)C1CN(Cc2cn(Cc3ccccc3)nn2)S(=O)(=O)C1` (stereo not drawn) here?
A: Its inhibition of corepressor binding is -4.65%.

Q: Which inhibition of corepressor binding does the source give for `CCC(=O)N1CCN=C1SCc1ccc(F)cc1` here?
A: Its inhibition of corepressor binding is 3.93%.

Q: Which inhibition of corepressor binding does the source give for `Cc1nc2c(-c3ccccc3)c(C)[nH]n2c(=O)c1Cl` here?
A: Its inhibition of corepressor binding is 9.97%.

Q: How did the inhibition of corepressor binding turn out when `O=C(c1cc(COc2c(F)cccc2F)on1)N1CCSCC1` was run?
A: The inhibition of corepressor binding was -9.64%.

Q: `CCC(=O)c1ccc(OCC(O)Cn2nc(C)c(C(C)=O)c2C)cc1` (stereo not drawn) was tested. Which inhibition of corepressor binding did it give?
A: The inhibition of corepressor binding was -7.85%.

Q: Which inhibition of corepressor binding does the source give for `O=C(CCC1CCCC1)N=C1SC2CS(=O)(=O)CC2N1Cc1ccccc1` (stereo not drawn) here?
A: The inhibition of corepressor binding was -16.6%.

Q: Which inhibition of corepressor binding does the source give for `COc1ccc(CC(=O)NC2CCSc3ccccc32)cc1OC` (stereo not drawn) here?
A: The inhibition of corepressor binding was -3.29%.

Q: For `COc1ccc(NS(=O)(=O)c2ccc(N3CCN(CCO)CC3)c([N+](=O)[O-])c2)cc1`, which inhibition of corepressor binding is on record?
A: The inhibition of corepressor binding was 17.4%.

Q: For `COc1cccc(C(=O)Nc2c3c(nn2-c2cccc(C)c2C)CS(=O)(=O)C3)c1OC`, which inhibition of corepressor binding is on record?
A: The inhibition of corepressor binding was -6.84%.

Q: With `CCCC(=O)Nc1nnc(CC(=O)OCC)s1` as the compound, how does the inhibition of corepressor binding read?
A: Its inhibition of corepressor binding is 12.6%.

Q: With `O=S(=O)(c1ccc(F)cc1)N1CCN=C1SCc1cccc(F)c1` as the compound, how does the inhibition of corepressor binding read?
A: The inhibition of corepressor binding was 3.65%.
